# From PubChem BioAssay AID602393 (Broad Institute, 2012)
# Screen size: about 350,000 compounds; about 7,000 (2%) were called active. This is one part of a sample in which actives are shown more often than they occur. A number with no mark means an inactive call. No stated cut-off is given here; in the data, active means activation above about 40%; inconclusive means no clear call, values can overlap the other calls; inactive means below that.
# Assay: Bmi1 luciferase reporter increase in mESCs, primary screen, esBAF inhibitor project, mouse ES cells, Bmi1 luciferase knock-in, single point (AID 602393);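 further: 0% = median of the plate's neutral control wells and 100% = double that signal; a rise in the Bmi1 reporter signal indicates esBAF inhibition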
# Conditions: 24 h, at 12.5 µM, stronger effect = higher value, 100% = twice the neutral-well signal
row,SMILES,reporter increase
1,Cc1ccc(-c2csc(NC(=O)Cc3cccs3)n2)cc1C,48.9% (active)
2,CC1(C)CC(CC(=O)O)C(=O)O1 (stereo not given),3.84%
3,COCCNC(=O)C[C@@H]1C[C@@H]2c3cc(NC(=O)Nc4ccc(C(F)(F)F)cc4)ccc3O[C@@H]2[C@@H](CO)O1,-4.42%
4,Nc1ncc(-c2cc3ccccc3oc2=O)s1,47.3% (active)
5,O=S(=O)(Nc1ccc2nc(N3CCOCC3)sc2c1)c1ccccc1,73% (active)
6,CCN(CC(=O)NCCc1ccccc1)S(=O)(=O)c1ccc(C)cc1,-2.78%
7,C[C@H](CO)N1C[C@H](C)[C@H](CN(C)CC2CC2)OCCCC[C@H](C)Oc2ccc(NC(=O)c3ccncc3)cc2C1=O,-1.67%
8,CCC(=O)Nc1ccc(C(=O)Nc2cccc(OC)c2)cc1,49.8% (active)
9,COCC1CCN(C(=O)C2CCC(=O)N(CC3CCCCC3)C2)CC1 (stereo not given),-0.459%
10,Cc1ccc(C)c(NC(=O)c2ccc(OC(=O)c3ccco3)cc2)c1,5.84%
11,CCc1ccc(NC(=O)N2CCc3ccccc3C2)cc1,60.4% (active)
12,CCCNC(=O)C[C@H]1C[C@@H]2c3cc(NC(=O)c4ccc5c(c4)OCO5)ccc3O[C@@H]2[C@@H](CO)O1,0.264%
13,COc1cccc(NC(=O)CC2C(=O)NCCN2C(=S)Nc2ccc(F)cc2)c1 (stereo not given),3.78%
14,CC(C)NC(=O)COCc1cc(-c2ccc3c(c2)OCO3)on1,16.1%
15,COCC(=O)Nc1ccc2c(c1)C(=O)N(C)[C@@H]1CC[C@H](CC(=O)NCC3CC3)O[C@@H]1CO2,-2.01%
16,CO[C@@H]1CN(C)C(=O)c2cc(NC(=O)c3ccccc3F)ccc2OC[C@@H](C)N(CC2CC2)C[C@H]1C,1.73%
17,Cc1ccc(C(=O)NC(=S)Nc2ccccc2C)cc1,69.2% (active)
18,C[C@@H]1CCCCO[C@@H](CN(C)S(=O)(=O)c2cn(C)cn2)[C@@H](C)CN([C@H](C)CO)C(=O)c2cc(NC(=O)c3ccncc3)ccc2O1,2.55%
19,CC(C)CC#Cc1cnc2c(c1)C(=O)N([C@H](C)CO)C[C@H](C)[C@@H](CN(C)Cc1ccccc1C(=O)O)O2,-5.98%
20,CO[C@H]1CN(C)C(=O)c2cc(NC(=O)Nc3ccccc3)ccc2OC[C@@H](C)N(C(=O)Nc2c(C)noc2C)C[C@@H]1C,3.56%
21,CCNC(=O)C[C@@H]1CC[C@H]2[C@@H](COc3ccc(NC(=O)c4ccccc4Cl)cc3C(=O)N2C)O1,2.25%
22,O=C(C[C@H]1C=C[C@@H](NS(=O)(=O)c2ccc(F)cc2)[C@@H](CO)O1)NC1CCC1,-2.06%

row,SMILES,reporter increase
1,CCCNC(=O)N1C[C@@H](C)[C@@H](OC)CN(C)C(=O)c2ccc(NC(=O)CCC)cc2OC[C@H]1C,-1.55%
2,Cc1c(C(=O)NCCN2CCOCC2)sc2nc(-c3ccc(F)cc3)cn12,2.29%
3,CC(C)NC(=O)N(C)C[C@H]1Oc2ncc(C#CC3(O)CCCC3)cc2C(=O)N([C@H](C)CO)C[C@@H]1C,0.475%
4,N/C(=N\OC(=O)c1ccc2c(c1)OCO2)c1ccc(Br)cc1,18.6%
5,O=C(C[C@H]1C=C[C@H](NC(=O)C2CCC2)[C@H](CO)O1)NCCCN1CCOCC1,1%
6,O=C(C[C@H]1C=C[C@@H](NC(=O)c2cnccn2)[C@H](CO)O1)NCc1ccccc1F,-1.5%
7,CC(=O)N1CCN(CC(=O)Nc2ccc(C)c(F)c2)CC1,-6.19%
8,CCC(=O)N1C[C@@H](C)[C@H](OC)CN(C)C(=O)c2ccc(NC(=O)Nc3ccccc3)cc2OC[C@@H]1C,-0.74%
9,CCCCCOc1ccc(/C=C/C(=O)NCCc2nc3ccccc3[nH]2)cc1OC,1.93%
10,COc1ccc2oc(N)c(C=O)c(=O)c2c1,-2.61%
11,Cc1cccc(C(=O)Nc2ccc(C(=O)N/N=C/c3cccc(C)n3)cc2)c1,14.2%
12,FC(F)(F)c1ccccc1Cc1c(-c2ccccc2)nc2c3ccccc3ccn12,3.35%
13,COC(=O)Cc1c(C)c2ccc(OCC(=O)NCc3ccc4c(c3)OCO4)cc2oc1=O,4.08%
14,COc1ccc(NC(=O)N(C)C[C@H]2OCCCC[C@@H](C)Oc3ccc(NS(=O)(=O)c4ccc(F)cc4)cc3C(=O)N([C@@H](C)CO)C[C@@H]2C)cc1,1.41%
15,CCC(=O)N[C@H]1CC[C@@H](CC(=O)NCc2cc(F)cc(F)c2)O[C@@H]1CO,0.353%
16,Cc1cc(C(=O)NCCc2ccc(Cl)cc2)n(-c2ccccc2)n1,-4.28%
17,COc1ccc(S(=O)(=O)Nc2ccc3c(c2)CC(=O)N([C@H](C)CO)C[C@H](C)[C@@H](CN(C)C)O3)cc1,-3.65%
18,Cc1ccc(-n2ncc3c(Nc4cccc(C(=O)O)c4)ncnc32)cc1,57.1% (active)
19,CC(C)NC(=O)N(C)C[C@H]1Oc2ncc(C#CC3CC3)cc2C(=O)N([C@H](C)CO)C[C@@H]1C,-3.17%
20,O=C(CSc1nc2ccccc2c(=O)n1-c1ccc(F)cc1)NC1CC1,-5.85%
21,O=C(OCC(=O)N1CCCCCC1)c1cccc(Cl)c1Cl,46.9% (active)
22,O=C(C1CCOCC1)N1C[C@H]2[C@@H](c3ccccc31)[C@@H](CO)N2Cc1ccccc1F,0.141%

row,SMILES,reporter increase
1,O=C(CNC(=O)c1cccs1)N/N=C/c1cccc(Br)c1,-3.05%
2,Cc1noc(C)c1NC(=O)N(C)C[C@@H]1Oc2ccc(NS(C)(=O)=O)cc2C(=O)N([C@H](C)CO)C[C@@H]1C,-2.07%
3,O=C(CNC(=O)c1cc2c(s1)CCC2)Nc1ccccc1Br,30.7%
4,COC(=O)CCC(=O)N1CCCC(CO)(Cc2ccccc2)C1 (stereo not given),88.3% (active)
5,COCCCNC(=O)COc1cc(C)c(Cl)c(C)c1,4.32%
6,CCNC(=O)C[C@@H]1CC[C@@H]2[C@@H](COc3ccc(NC(=O)c4cccc(C(F)(F)F)c4)cc3C(=O)N2C)O1,3.63%
7,O=C(NNC(=O)c1csc(-c2cccnc2)n1)Nc1ccc(Cl)cc1,0.726%
8,Cc1cc(/C=C2/SC(=O)N(CC(=O)N3CCCC3)C2=O)c(C)n1C,0.583%
9,Cn1c(Nc2cccc(Cl)c2)nc2ccccc21,53.4% (active)
10,COC(=O)C[C@@H]1CC[C@H]2[C@H](COc3ccc(NC(=O)c4cccs4)cc3C(=O)N2C)O1,2.44%
11,Cc1ccc(S(=O)(=O)Nc2ccc3c(c2)C(=O)N([C@H](C)CO)C[C@@H](C)[C@H](CN(C)C(=O)Nc2ccc(C(F)(F)F)cc2)OCCCC[C@H](C)O3)cc1,-0.527%
12,Brc1ccccc1C1N=C(c2ccccc2)NO1 (stereo not given),54.3% (active)
13,CCC(=O)Nc1ccc2c(c1)C(=O)N(C)C[C@H](OC)[C@H](C)CN(C(=O)C1CCC1)[C@@H](C)CO2,-5.69%
14,CN(C)C(=O)c1cccc(-c2ccc3n(c2=O)C[C@H]2N[C@@H]3[C@@H](C(=O)NC3CCC3)[C@@H]2CO)c1,-3.26%
15,COc1ccc(C(=O)Nc2ccc3c(c2)OCO3)cc1OC,53.2% (active)
16,C[C@H]1CN([C@@H](C)CO)S(=O)(=O)c2ccc(-c3cncnc3)cc2O[C@H]1CN(C)Cc1ccncc1,0.176%
17,CC(C)NC(=O)Nc1ccc2c(c1)C(=O)N([C@@H](C)CO)C[C@H](C)[C@@H](CN(C)C(=O)Nc1ccc(F)cc1)OCCCC[C@H](C)O2,11.9%
18,COc1ccc(Cc2nnc(NC(=O)c3ccc(OC)cc3OC)s2)cc1,60.8% (active)
19,O=C(CSc1nc2ccccc2o1)N/N=C/c1ccccc1C(=O)O,28.5%
20,COc1ccc(C(=O)Nc2ccnn2C2CCN(Cc3ccncc3)CC2)cc1,4.74%
21,COC(=O)N(C)C[C@H]1OCc2ccccc2-c2ccccc2C(=O)N([C@@H](C)CO)C[C@H]1C,5.99%
22,COc1ccc(S(=O)(=O)Nc2cccc3c2O[C@@H](CN(C)C(=O)NC(C)C)[C@H](C)CN([C@@H](C)CO)C3=O)cc1,-7.18%

row,SMILES,reporter increase
1,COc1ccccc1C#Cc1ccc2c(c1)O[C@@H](CN(C)Cc1cncnc1)[C@H](C)CN([C@@H](C)CO)S2(=O)=O,8.66%
2,Cc1ccc2nc(N3CCN(C(=O)c4ccco4)CC3)sc2c1,54.6% (active)
3,CC(=O)N1[C@@H]2Cn3c(ccc(C4=CCCC4)c3=O)[C@H]1[C@@H](C(=O)NC1CCC1)[C@@H]2CO,1.06%
4,C/C=C/c1ccc([C@@H]2[C@@H](CN(C)C(C)=O)N(C(=O)C3CC3)[C@H]2CO)cc1,-1.72%
5,CCOc1cccc(C(=O)Nc2nnc(-c3cccs3)s2)c1,50% (active)
6,COc1ccc(CNC(=O)COc2ccccc2C(=O)c2cnn(-c3ccccc3)c2)cc1OC,75.1% (active)
7,CN(c1ccc(C(=O)NCCC2=CCCCC2)cc1)S(C)(=O)=O,-6.11%
8,COc1ccc(/C=N/Nc2nc3ccccc3c(=O)[nH]2)cc1,45.1% (active)
9,CSc1ncc(C(=O)NCCCc2ccccc2)c(C)n1,5.19%
10,CCn1c(SCC(=O)N(C)C2CCS(=O)(=O)C2)nnc1-c1cccs1 (stereo not given),-1.83%
11,Cc1cccc(CSc2ccc(-c3cccs3)nn2)c1,50.5% (active)
12,CS(=O)(=O)Nc1ccc2c(c1)[C@@H]1C[C@H](CC(=O)NCc3cc(F)ccc3F)O[C@@H](CO)[C@@H]1O2,1.97%
13,COc1ccccc1S(=O)(=O)N[C@@H]1C=C[C@H](CC(=O)N2CCOCC2)O[C@@H]1CO,-2.3%
14,O=C(Cc1ccncc1)NCC[C@@H]1CC[C@H](NC(=O)Nc2ccc(Cl)cc2)[C@@H](CO)O1,-1.9%
15,C[C@@H]1CN([C@@H](C)CO)S(=O)(=O)c2ccc(C#Cc3cccnc3)cc2O[C@@H]1CN(C)C,-4.81%
16,Cc1cccc(C)c1NC(=O)COC(=O)c1c(C)nn(-c2ccccc2)c1C,-0.0425%
17,O=C(NCC(=O)N1CCN(c2ccccc2F)CC1)c1cccs1,28.1%
18,O=C(NCC[C@@H]1CC[C@H](NS(=O)(=O)c2cccc(F)c2)[C@H](CO)O1)c1cnccn1,-3.13%
19,O=C(C[C@@H]1CC[C@H](NC(=O)C2CC2)[C@@H](CO)O1)NCc1ccncc1,-3.99%
